Source: PubChem BioAssay (The Scripps Research Institute Molecular Screening Center)
An excerpt weighted towards active compounds, which were near 4.1% of everything screened.
hgDAF12 agonist = agonists of H. glycines DAF-12 nuclear receptor. HEK293 GAL4-hgDAF12 UAS-luciferase reporter, agonist luminescence; normalized to butyrate control. activation, % at 6.8 µM. 370,000 tested, 1.8% active. AID 687014;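 active means activation above a cutoff set at the mean of all screened compounds plus 3 SD, cut at about 10% in these data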;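 further: 0% = DMSO wells and 100% = sodium butyrate wells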
DAX1 inh-1 = NR0B1 (DAX1) inhibition; P51843; HEK293 Gal4-DAX1 luciferase reporter, luminescence; inhibition, % at 6.75 µM; 340,000 tested, 0.99% active; AID 504766;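 active means inhibition above the mean over all tested compounds plus 3 SD, cut at about 4.2% in these data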;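 further: 0% = DAX1-transfected cells with DMSO and 100% = empty-vector control cells with DMSO; inhibition shows as a rise in luminescence from relieved DAX1 repression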
hcDAF-12 act = activators of H. contortus DAF-12 nuclear receptor | 370,000 tested, 1.4% active | activation, % at 6.8 µM | AID 652067 | HEK293 hcDAF-12 lit1-tk-luc reporter, luminescence; 0% DMSO, 100% Δ7-dafachronic acid;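 active means activation above the mean of all tested compounds plus 3 SD, cut at about 5.5% in these data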;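 further: 100% = response to 3 µM Δ7-dafachronic acid high control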
ssDAF-12 act = activates DAF-12 receptor from parasite S. stercoralis; HEK293 ssDAF-12/GRIP1 lit1-tk-luc reporter, luminescence; % of 3 µM dafachronic acid response; AID 652126; 370,000 tested, 1% active; activation, % at 6.8 µM;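 active means activation above the mean over all tested compounds plus 3 SD, cut at about 0.9% in these data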;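 further: 0% = DMSO-only wells and 100% = 3 µM delta7-dafachronic acid wells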
DAX1 inh-2 = DAX1 (NR0B1) inhibition, primary screen; HEK293T StAR-luciferase reporter, SF-1/DAX-1 repression relief; inhibition, % at 6.8 µM; 370,000 tested, 1.1% active; AID 652010;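 active means inhibition above the mean over all tested compounds plus 3 SD, cut at about 3.6% in these data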;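 further: 0% = DAX-1 cells with DMSO and 100% = cells lacking DAX-1 with DMSO; higher inhibition means more luminescence from relief of DAX-1 repression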
DAX1 inh confirm = NR0B1 (human) inhibition, confirmation. shares compounds with DAX1 inh-2. HEK293T StAR-promoter luciferase reporter, SF-1/DAX-1 repression. inhibition, % at 6.8 µM. 2,400 tested, 87% active;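 active means inhibition above the average of every tested compound plus 3 SD, cut at about 3.8% in these data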;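 further: 0% = DAX-1 cells with DMSO and 100% = no DAX-1 control cells with DMSO; active compounds raise luminescence by relieving repression of the StAR reporter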
Target sequence (P51843 whole entry, looked up): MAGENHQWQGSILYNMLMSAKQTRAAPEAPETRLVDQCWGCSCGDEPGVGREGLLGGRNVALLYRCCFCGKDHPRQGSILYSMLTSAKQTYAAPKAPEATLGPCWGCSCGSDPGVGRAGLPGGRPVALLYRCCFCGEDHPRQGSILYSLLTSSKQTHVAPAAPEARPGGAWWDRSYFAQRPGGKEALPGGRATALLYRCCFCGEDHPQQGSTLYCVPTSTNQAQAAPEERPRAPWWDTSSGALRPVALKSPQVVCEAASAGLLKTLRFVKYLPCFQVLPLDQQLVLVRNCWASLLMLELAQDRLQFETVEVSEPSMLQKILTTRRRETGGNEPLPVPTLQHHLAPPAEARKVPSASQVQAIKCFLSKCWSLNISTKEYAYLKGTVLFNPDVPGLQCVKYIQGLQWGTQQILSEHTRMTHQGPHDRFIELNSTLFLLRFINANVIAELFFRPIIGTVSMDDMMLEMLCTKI
SF1 mutant ctr = counter-screen for DAX1 inhibitors: nonselective inhibitors with SF-1 AF2 mutant. HEK293 StAR-luciferase, luminescence. 2,400 tested, 78% active. inhibition, % at 6.8 µM. shares compounds with DAX1 inh-2. AID 652136;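 active means inhibition above the mean of all tested compounds plus 3 SD, cut at about 3% in these data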;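 further: 0% = DAX-1 transfected cells with DMSO and 100% = cells without DAX-1 with DMSO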
LXR ag = LXR-beta agonism as hcDAF-12 counter-screen | shares compounds with hcDAF-12 act | HEK293 Gal4-LXR tk-luc reporter, luminescence, 24 h; normalized: DMSO 0%, positive control 100% | activation, % at 6.8 µM | 3,400 tested, under 10 active | AID 743027;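 active means mean percent activation of the reporter above a cutoff set as the average over tested compounds plus their standard deviation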
hcDAF12 conf = hcDAF-12 agonism, confirmation assay. shares compounds with hcDAF-12 act. HEK293 hcDAF-12 lit1-tk-luc reporter, luminescence; % of Δ7-dafachronic acid response. activation, % at 6.8 µM. 3,400 tested, 61% active;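 active means mean activation across triplicate tests above the threshold derived from the earlier primary screen, cut at about 5.5% in these data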;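 further: 0% = DMSO only wells and 100% = 3 µM Δ7-dafachronic acid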
hgDAF12 conf = hgDAF-12 agonism, confirmation assay; shares compounds with hgDAF12 agonist; HEK293 GAL4-hgDAF12 luciferase reporter, agonist mode; percent of butyrate response; activation, % at 6.8 µM; 3,300 tested, 80% active; AID 743050;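 active means mean activation over triplicate wells above the hit cutoff derived from the earlier primary screen, cut at about 11% in these data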;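 further: 0% = DMSO low control and 100% = 2 mM sodium butyrate high control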
LXRb DAF12 ctr = activates human LXR-beta, counter-screen for DAF-12 agonists. shares compounds with hgDAF12 agonist. activation, % at 6.8 µM. 3,300 tested, under 10 active. HEK293 Gal4-LXR luciferase reporter, 24 h. AID 743051;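 active means mean activation of the triplicate above a set limit carried over from the primary screen, none filed active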
Active calls of the source: *.

Screening CCC[C@H]1[C@@H](OC(=O)NC2CCCCC2)CC[C@@]23CCCN2C(=O)CCC[C@@H]13 returned hgDAF12 agonist -3, hcDAF-12 act 0 and ssDAF-12 act -2.
`O=c1[nH]c(N/N=C/c2ccc(O)cc2)nc2ccccc12` gave hgDAF12 agonist 9, DAX1 inh-1 2, hcDAF-12 act 1, ssDAF-12 act 1 and DAX1 inh-2 2.
CCOC(=O)C1=CCN(S(=O)(=O)c2ccc(Cl)cc2)C1c1cccc(Br)c1 (stereo not given) was read as hgDAF12 agonist -2, hcDAF-12 act -2, ssDAF-12 act -1 and DAX1 inh-2 -1.
`O=c1cc(-c2ccccc2)[nH]c2nc3ccccc3n12` gave hgDAF12 agonist 14*, DAX1 inh-1 1, hcDAF-12 act 11*, ssDAF-12 act 1.5*, DAX1 inh-2 3.7*, LXR ag 2, hcDAF12 conf 15*, hgDAF12 conf 19* and LXRb DAF12 ctr 1.
`C=CCN(CC#Cc1cccnc1)Cc1ccc(OC)cc1OC` gave hgDAF12 agonist -3, hcDAF-12 act -3, ssDAF-12 act -1 and DAX1 inh-2 -1.
Cc1nn(-c2ccccc2)c(Cl)c1/C=N/Nc1nc2ccccc2[nH]1 was read as hgDAF12 agonist 24*, DAX1 inh-1 2, hcDAF-12 act 9.5*, ssDAF-12 act 1.4*, DAX1 inh-2 4.8*, DAX1 inh confirm 18*, SF1 mutant ctr 6.3*, LXR ag 2, hcDAF12 conf 7.8*, hgDAF12 conf 22* and LXRb DAF12 ctr 1.
For C/C(=N/NC(=O)c1ccoc1C)c1cccc(NC(=O)C2CC2)c1 the results were hgDAF12 agonist 16*, DAX1 inh-1 1, hcDAF-12 act 7.3*, ssDAF-12 act 1.0*, DAX1 inh-2 6.1*, DAX1 inh confirm 1, SF1 mutant ctr 0, LXR ag 0, hcDAF12 conf 0, hgDAF12 conf 0 and LXRb DAF12 ctr 0.
Screening Cc1ccccc1NC(=O)NCCCN1CCCC1=O returned hgDAF12 agonist -1, DAX1 inh-1 0, hcDAF-12 act 0, ssDAF-12 act -1 and DAX1 inh-2 2.
For CC(=O)c1cccc(Nc2nc(-c3ccccc3)cs2)c1 the results were hgDAF12 agonist 21*, DAX1 inh-1 1, hcDAF-12 act 9.8*, ssDAF-12 act 1.0*, DAX1 inh-2 9.7*, DAX1 inh confirm 11*, SF1 mutant ctr 7.0*, LXR ag 2, hcDAF12 conf 5, hgDAF12 conf 19* and LXRb DAF12 ctr 1.
`CCn1c(SCC(=O)N2CCOCC2)nc2c([nH]c3ccccc32)c1=O` gave hgDAF12 agonist 0, DAX1 inh-1 0, hcDAF-12 act 5, ssDAF-12 act 1 and DAX1 inh-2 0.
c1ccc2oc(-c3csc(NCC4CCCO4)n3)cc2c1 (stereo not given) was read as hgDAF12 agonist 15*, DAX1 inh-1 1, hcDAF-12 act 4, ssDAF-12 act 1.1*, DAX1 inh-2 10*, DAX1 inh confirm 12*, SF1 mutant ctr 7.0*, hgDAF12 conf 15* and LXRb DAF12 ctr 1.
Cc1ccccc1Nc1nc(N)c2ccccc2n1 was read as hgDAF12 agonist 19*, DAX1 inh-1 1, hcDAF-12 act 7.1*, ssDAF-12 act 0, DAX1 inh-2 5.3*, DAX1 inh confirm 12*, SF1 mutant ctr 5.6*, LXR ag 1, hcDAF12 conf 5, hgDAF12 conf 17* and LXRb DAF12 ctr 1.
COc1cccc2sc3cc(C#Cc4ccccn4)ccc3c(=O)c12 was read as hgDAF12 agonist -3, DAX1 inh-1 -1, hcDAF-12 act -2, ssDAF-12 act -1 and DAX1 inh-2 0.
CC1(c2ccccc2)CC(c2ccccc2)=Nc2ccccc2N1 (stereo not given) was read as DAX1 inh-1 4.
CC(C)COCc1ccc(O)c2ncccc12 was read as hgDAF12 agonist -3, DAX1 inh-1 -1, hcDAF-12 act 1, ssDAF-12 act 0 and DAX1 inh-2 0.
C=CCNc1nc(-c2cc3ccccc3o2)cs1 was read as hgDAF12 agonist 18*, DAX1 inh-1 0, hcDAF-12 act 9.1*, ssDAF-12 act 1.5*, DAX1 inh-2 6.5*, DAX1 inh confirm 14*, SF1 mutant ctr 4.1*, LXR ag 2, hcDAF12 conf 8.3*, hgDAF12 conf 18* and LXRb DAF12 ctr 1.
For N/C(=N\OC(=O)c1ccc2ccccc2c1)c1ccccc1Cl the results were hgDAF12 agonist 14*, DAX1 inh-1 2, hcDAF-12 act 4, ssDAF-12 act 0, DAX1 inh-2 8.8*, DAX1 inh confirm 1, SF1 mutant ctr 3.5*, hgDAF12 conf 13* and LXRb DAF12 ctr 0.
For O=C(Nc1ccc(OC(F)(F)F)cc1)Nc1nc2ncccn2c1-c1ccc(C(F)(F)F)cc1 the results were hgDAF12 agonist -1, hcDAF-12 act -1, ssDAF-12 act 0 and DAX1 inh-2 0.
`O=C(CCS(=O)(=O)c1ccccc1)Nc1ccc(-c2nc3ccccc3s2)cc1` gave hgDAF12 agonist 18*, DAX1 inh-1 -2, hcDAF-12 act 9.2*, ssDAF-12 act 1.2*, DAX1 inh-2 6.1*, DAX1 inh confirm 13*, SF1 mutant ctr 8.9*, LXR ag 2, hcDAF12 conf 5.7*, hgDAF12 conf 15* and LXRb DAF12 ctr 1.
For COc1ccc(-c2csc(Nc3ncccc3C)n2)cc1OC the results were hgDAF12 agonist 5, DAX1 inh-1 0, hcDAF-12 act 0, ssDAF-12 act -1 and DAX1 inh-2 0.
